PubChem BioAssay (NCATS)
Some of the results follow. Records with an inconclusive call do not appear. A number with no mark means an inactive call. Active and inactive are the calls of the source. Calls come from the whole dose curve; as a rule, active = well fitted inhibition curve with a large enough effect; inconclusive = small, poorly fitted or top-dose-only effect; inactive = flat fitted curve, though single readings scatter.

Experiment: qHTS Assay for Inhibitors of Fructose-1,6-bisphosphate Aldolase from Giardia Lamblia: Mammalian cellular toxicity (AID 2786);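 note: compound exposure lasted 48 h before reading; nearly all actives have a fitted effect of over 60% in size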
Details: mammalian cell viability counter-screen; series mostly up to 57.5 µM; viability change, negative = toxicity: at the top concentration
Text: NIH Chemical Genomics Center [NCGC]
NIH Molecular Libraries Probe Production centers Network [MLPCN]
Assay Provider: Osnat Herzberg, University of Maryland
The objective of this project is to obtain compounds that inhibit Giardia lamblia growth. G. lamblia is a human pathogen which afflicts impoverished nations; it is the most common cause of outbreaks of diarrhea in the United States. During the course of our study of potential drug targets in Giardia, we have identified the Class II (Zn2+ functions in electrophilic catalysis) fructose-1,6-bisphosphate aldolase (FBPA) as an excellent candidate for drug targeting. FBPA is a key glycolytic pathway enzyme, essential for G. lamblia survival. The human FBPA belongs to the Class I aldolases, which have a different substrate binding site structure and a radically different catalytic mechanism (employing a lysine-Schiff base intermediate). Therefore, affinity-based or mechanism-based inhibitors of the Giardia FBPA are expected not to interfere with the catalytic function of the human FBPA.
A glyceraldehyde-3-phosphate dehydrogenase/triose phosphate isomerase/NAD/arsenate coupled assay was adapted to the 1536-well HTP format for use in the primary screen. This was done by coupling it to a diaphorase/resazurin/resorufin reaction that can be monitored by fluorescence (excitation, 544 nm; emission, 590 nm). Compounds identified in this screen will be further evaluated by coupling the glycerol-3-phosphate/triose phosphate isomerase/NADH assay to a phenazine methosulfate/tetranitroblue tetrazolium color reaction. False positives due to the dehydrogenases and diaphorase inhibition will be eliminated, and selectivity assay will triage inhibitors of mammalian triose phosphate isomerase and the Class I FBPA. G. lamblia FBPA inhibitors identified by the in vitro analyses will be examined for growth inhibition of Giardia trophozoites, and for cytotoxicity in human cells.
This assay addresses whether hits in the primary screen are cytotoxic to mammalian cells, using Chinese hamster ovary cells as a surrogate.
2uL/well media was dispensed per well into 1536-well white solid-bottom plates using Multidrop Combi dispenser. Subsequently, 23 nL/well compound solutions or DMSO controls were dispensed to the assay plates via a pintool workstation. The Chinese hamster ovary (CHO) cells were grown in T225 flasks to 70% confluence under a standard cell culture condition (ATCC), detached with 0.25% Trypsin/EDTA, and seeded at 250 cells/well in 5uL medium (Dulbecco's Modified Eagle Medium, 10% fetal bovine serum, 1x penicillin/streptomycin). The plates were incubated at 37 °C with 5% CO2 and 95% humidity for 48 hours, and then ATP content was measured following the addition of 4uL/well of ATPlite reagent and a 20 min incubation on a ViewLux plate reader.
Keywords: Fructose-bisphosphate aldolase, FBPA , Giardia lamblia , Giardia, HTS, Inhibitors
% is set by controls: 0 for no effect and ±100 for the full control effect; potency is the fitted concentration of half-maximal effect.

Structure (SMILES) | viability change, negative = toxicity [%] | Potency
Cc1ccc(C(=O)Nc2nnc(C3=COCCO3)o2)cc1C | 0.426 | 
O=C(CN1CCN(Cc2ccccc2)CC1)Nc1ccc(F)c(F)c1 | 15.6 | 
O=C(Nc1ccccc1Cl)O/N=C(/c1ccccc1)c1ccccn1 | 0.929 | 
C=C(C)CNC(=S)N/N=C/c1ccccc1OCC(=O)O | 21.4 | 
Cc1csc(NC(=O)CN2CCCCCC2)n1 | -7.59 | 
O=C(O)Cn1c(Cc2ccccc2)nc2ccccc21 | -4.21 | 
CN(C)CCOc1ccc(Cl)cc1C(C)(C)C | -4.49 | 
CN1C(=O)/C(=C\c2ccc(-c3ccccc3)o2)SC1=S | -4.51 | 
CCN(CC(=O)NC(=O)NCc1ccccc1)Cc1nc2ccccc2c(=O)[nH]1 | -3.84 | 
O=S(=O)(c1ccc(NC(=S)NN=C(C2CC2)C2CC2)cc1)N1CCOCC1 | 1.01 | 
C=CCc1cc(C)ccc1OCCCn1ccnc1 | 19.1 | 
Cc1ccc(OCCCCc2c(C)n[nH]c2C)cc1 | 29.7 | 
O=[N+]([O-])c1cc([N+](=O)[O-])c2cccnc2c1O | 21.6 | 
COc1cc(CN2CCN(Cc3ccc(C)cc3)CC2)c([N+](=O)[O-])cc1OC | -16 | 
CSc1n[nH]c(=S)n1N | 2.66 | 
O=c1nc(N/N=C/c2ccco2)cn[nH]1 | 3.52 | 
O=C(Nc1nnc(-c2ccco2)o1)c1ccc(S(=O)(=O)N2CCOCC2)cc1 | 8.14 | 
CNC(=S)N/N=C/c1ccc(N2CCOCC2)s1 | -3.94 | 
O=C(NC(=S)Nc1ncccn1)c1ccccc1Br | -18.1 | 
Oc1[nH]c2ccc(Br)cc2c1N=Nc1nn[nH]n1 | -1.69 | 

Structure (SMILES) | viability change, negative = toxicity [%] | Potency
CN1CCN(CCCCOc2ccccc2-c2ccccc2)CC1 | -3.92 | 
C/C(=N\NC(N)=S)c1cccnc1 | 3.52 | 
Cc1nnc(SCC2=C(C(=O)O)N3C(=O)C(NC(=O)Cn4nc(C)c(Cl)c4C)C3SC2)s1 (stereo not given) | 3.23 | 
COc1ccc(C(=O)NC(=S)N2CCCCC2c2cccnc2)cc1OC (stereo not given) | 1.32 | 
Cc1cc(C)c2c(=O)[nH]c(SCC(=O)Nc3ccc(Br)cc3)nc2n1 | -8.04 | 
COc1ccc(Cl)cc1C(=O)NNC(=O)c1nc2nc(C)cc(C)n2n1 | 12.3 | 
Cn1nnc(NC(=S)NC(=O)c2ccccc2)n1 | -1.08 | 
Cc1cccc(C)c1OCCN1CCOCC1 | 9.69 | 
CCc1ccc2c(c1)C1(NN=C(c3ccccc3)S1)C(=O)N2 (stereo not given) |  | 25.1 µM (active)
Cc1cc(C)nc(N/N=C/c2ccc([N+](=O)[O-])o2)n1 | 0.383 | 
COCCN(C(=S)Nc1ccccc1OC)C1CCN(C(C)C)CC1 | 1.84 | 
COC(=O)CC1=NN(c2nc(C)cc(C)n2)C(=O)C1 | 1.41 | 
Cc1cc(C)n(-c2ccc(Cl)c(C(=O)O)n2)n1 | 7.82 | 
CN1CCCc2cc(C#N)c(=O)[nH]c21 | -2.91 | 
Cc1nc2ccc(NC(=S)N3CCC(C)CC3)cc2nc1C | -5.49 | 
O=c1[nH]c(=S)[nH]c2[nH]c(=S)[nH]c12 | -1.2 | 
OCCN1CCN(C(=S)c2ccc(-c3ccccc3)cc2)CC1 | 6.87 | 
CC1CCCN(S(=O)(=O)c2ccc(C(=O)Nc3nnc(-c4ccncc4)o3)cc2)C1 (stereo not given) | -6.34 | 
COc1ccccc1CN1CCN(Cc2cc(OC)c(OC)cc2OC)CC1 | 3.82 | 
Clc1cccc(CN2COc3c(cc(Cl)c4cccnc34)C2)c1 |  | 20 µM (active)
